# Assay results: PubChem BioAssay
# Active and inactive are the calls of the source.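 Rule for the calls, unless noted: active = visually confirmed hit in the image check and inhibition above 20%; inconclusive = visually confirmed hit but inhibition not above 20%; inactive = no visual hit in the image check.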
# Assays:
# [1] = inhibitors of TNFa-induced NFkB p65 translocation, primary screen, imaging, HUVEC, MLSMR starter and 10KST1 sets (AID 438;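 active = inhibition above 20% together with a positive visual image hit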;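 note: compound added about 3h40 before a 20 min TNFalpha stimulation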;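 for inhibition: signal is the nuclear over cytoplasmic p65 intensity ratio per well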); details: HUVEC TNFa-induced p65 nuclear translocation; cell count: measured here: nuclei count (cytotoxicity indicator), at 2.08 µM; inhibition: at 2 µM, stronger effect = higher value, 0% TNFa-plus-vehicle, 100% no-TNFa wells
# [2] = inhibitors of mutant huntingtin aggregation, primary screen, imaging, exon1htt(103Q)mCFP cells, high-content imaging (AID 483;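 active = visual image review flags a hit and inhibition of aggregation exceeds 20%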;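 note: compound exposure lasted 3 days before fixation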;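 for nuclei count: percent of the per-plate median nuclei count of sample wells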); details: exon1htt(103Q)mCFP cell line, aggregate imaging, at 2 µM; inhibition of aggregation: stronger effect = higher value; nuclei count: measured here: cell count, toxicity
# [3] = inhibitors of E-selectin induction by TNFa, primary screen, imaging, HUVEC, immunofluorescence, MLSMR starter and 10KST1 sets (AID 487); details: HUVEC TNFalpha-induced E-selectin immunofluorescence imaging, at 2 µM; inhibition: stronger effect = higher value; nuclei count: measured here: cell number, toxicity;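 for inhibition: signal is fraction of cell area covered by stained E-selectin grains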;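 for nuclei count: 100% = median nuclei count of all wells on the same plate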
# [4] = target: Voltage-gated potassium channel subunit beta-2 (Rattus norvegicus) (UniProt P62483); experiment: KvBeta enzyme negative modulators, primary screen, biochemical, NADPH fluorescence (AID 622;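 active = fluorescence slope higher than the sample average by over 3 SD, cut at about -0.22 in these data, passing the limit was not always enough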;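 note: slope of raw intensity against log time taken from 70 to 1610 s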); details: recombinant KvBeta, 4-cyanobenzaldehyde reduction, at 10 µM, stronger effect = higher value
# [5] = target: Voltage-gated potassium channel subunit beta-2 (Rattus norvegicus) (UniProt P62483); experiment: KvBeta positive modulators, primary screen, biochemical, NADPH fluorescence (AID 623;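 active = NADPH fluorescence slope more negative than the mean of all samples by about 3 SD, 99.7% confidence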;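 note: fluorescence intensity change per second fitted from 20 to 320 s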); details: Recombinant KvBeta, NADPH fluorescence decrease slope, 10 min; at 10 µM; stronger effect = lower value
# [6] = target: Alpha-2C adrenergic receptor (Homo sapiens) (UniProt P18825); experiment: modulators of alpha2C/GIRK thallium flux, primary screen, cell-based, HEK293 alpha2C/GIRK1/2 (AID 624;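 active = fluorescence slope after compound addition differing from the mean of all screened samples at 99.7% confidence, in either direction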;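 note: slope of fluorescence ratio to pre-addition baseline per second over 15 to 24 s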); details: thallium flux BTC fluorescence, at 10 µM, actives lie on both sides
# [7] = inhibitors of Sendai virus-induced IRF3 signaling, primary screen, TLR/RLR signaling modifier project, cell-based, Sendai virus stimulus, luciferase, 10K MLSCN set (AID 602276;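 active = inhibition at or above 50% at 10 µM; inactive = inhibition below 50%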;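 note: firefly luciferase from ISG56 promoter only with Renilla not read in this screen; 0% = Sendai virus plus DMSO and 100% = medium plus DMSO without virus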); details: HEK293 RL24 IRF3 luciferase reporter, at 10 µM, stronger effect = higher value
# [8] = inhibitors of poly I:C-induced TLR3 signaling, primary screen, cell-based, poly I:C stimulus, luciferase, 10K MLSCN set (AID 602277;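 active = inhibition of the reporter signal at or above 50%; inactive = inhibition below 50%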); details: HEK293-TLR3 RL24 IRF3 luciferase reporter, at 10 µM, stronger effect = higher value
# Chain of Alpha-2C adrenergic receptor (Homo sapiens) (P18825 whole entry, looked up): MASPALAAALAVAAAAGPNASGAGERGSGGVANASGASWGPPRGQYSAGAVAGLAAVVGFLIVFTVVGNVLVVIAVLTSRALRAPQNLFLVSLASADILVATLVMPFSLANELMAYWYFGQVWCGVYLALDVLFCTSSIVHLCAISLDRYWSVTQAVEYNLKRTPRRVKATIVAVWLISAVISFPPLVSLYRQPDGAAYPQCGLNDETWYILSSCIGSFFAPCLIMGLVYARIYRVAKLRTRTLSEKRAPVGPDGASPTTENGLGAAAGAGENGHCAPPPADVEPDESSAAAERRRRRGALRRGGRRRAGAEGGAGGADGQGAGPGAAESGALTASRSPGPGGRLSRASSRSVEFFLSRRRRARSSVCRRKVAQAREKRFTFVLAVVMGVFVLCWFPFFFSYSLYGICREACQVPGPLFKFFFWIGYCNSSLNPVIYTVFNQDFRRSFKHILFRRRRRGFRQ
# Chain of Voltage-gated potassium channel subunit beta-2 (Rattus norvegicus) (P62483 whole entry, looked up): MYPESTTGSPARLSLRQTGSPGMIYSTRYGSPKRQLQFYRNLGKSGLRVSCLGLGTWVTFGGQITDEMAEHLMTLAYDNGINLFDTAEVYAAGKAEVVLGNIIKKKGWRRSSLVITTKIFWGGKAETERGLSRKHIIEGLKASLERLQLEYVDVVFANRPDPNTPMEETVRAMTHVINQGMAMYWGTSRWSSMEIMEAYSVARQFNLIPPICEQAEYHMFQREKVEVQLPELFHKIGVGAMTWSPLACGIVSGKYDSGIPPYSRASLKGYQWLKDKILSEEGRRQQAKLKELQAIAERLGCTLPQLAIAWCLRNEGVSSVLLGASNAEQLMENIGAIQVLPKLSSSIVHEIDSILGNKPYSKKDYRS
SMILES,cell count [1],inhibition [1],inhibition of aggregation [2],nuclei count [2] [%],inhibition [3],nuclei count [3] [%],fluorescence slope [4],NADPH fluorescence slope [5],slope [6],inhibition [7],inhibition [8]
COc1ccccc1-n1c(=O)[nH]c2c(C(N)=O)nc(CC(C)C)nc21,809,-0.5% (inactive),-23.3% (inactive),105,2.2% (inactive),117,-0.58 (inactive),-3e-05 (inactive),0.00821 (inactive),13% (inactive),32.3% (inactive)
CC(=O)c1cccc(S(=O)(=O)NCC(c2ccco2)N2CCCCC2)c1 (stereo not drawn),707,-2% (inactive),-10% (inactive),107,-140% (inactive),145,-0.62 (inactive),-1.6e-05 (inactive),0.0049 (inactive),5.82% (inactive),6.55% (inactive)
O=C(CSc1nnc(-c2ccccc2Br)o1)Nc1cccc2ccccc12,541,-12.1% (inactive),16.2% (inactive),81.3,33.7% (inactive),65.3,-0.546 (inactive),2.3e-05 (inactive),0.00661 (inactive),1.31% (inactive),-12.6% (inactive)
CCCCCCn1c(SCC(=O)OC)nc2c1c(=O)[nH]c(=O)n2C,502,-5.9% (inactive),25.4% (inactive),71.7,5% (inactive),91.4,-0.42 (inactive),-5.2e-05 (inactive),0.00477 (inactive),9.4% (inactive),31.6% (inactive)
c1ccc(Oc2ccc(-n3cnnn3)cc2)cc1,254,1.5% (inactive),-1.2% (inactive),66,-14% (inactive),106,-0.391 (inactive),9.8e-07 (inactive),0.00429 (inactive),-11.3% (inactive),0.336% (inactive)
CCc1cc2c(CN3CCN(CCO)CC3)cc(=O)oc2cc1O,396,1.3% (inactive),-12.5% (inactive),102,-34.5% (inactive),60.8,-0.0121 (active),1.7e-06 (inactive),0.00408 (inactive),17.8% (inactive),27% (inactive)
CCOC(=O)C(NC(=O)c1ccccc1)(Nc1cc(C)on1)C(F)(F)F (stereo not drawn),379,2.6% (inactive),-4.6% (inactive),101,0.6% (inactive),88.4,-0.494 (inactive),-1.9e-05 (inactive),0.00554 (inactive),14.5% (inactive),24.7% (inactive)
CCOC(=O)c1cccc(NC2c3ccccc3C(=O)N2Cc2ccco2)c1 (stereo not drawn),700,-2.3% (inactive),10.2% (inactive),117,-10.9% (inactive),119,-0.554 (inactive),-4.1e-05 (inactive),0.00706 (inactive),6.59% (inactive),17.6% (inactive)
COc1ccccc1NC(=O)c1cc2n(n1)C(C(F)(F)F)CC(c1ccc3c(c1)OCO3)N2 (stereo not drawn),479,2.4% (inactive),5.1% (inactive),109,-14.9% (inactive),110,-0.629 (inactive),6.1e-06 (inactive),0.00604 (inactive),-5.6% (inactive),-16.2% (inactive)
O=C(CSc1nc(-c2ccccc2)cs1)NC(=O)NCc1ccco1,355,-1.1% (inactive),1% (inactive),75.7,-105% (inactive),125,-0.429 (inactive),3.1e-06 (inactive),0.00572 (inactive),18.5% (inactive),3.13% (inactive)
N#Cc1c(NC(=O)c2ccc(Br)o2)n(-c2ccccc2)c2nc3ccccc3nc12,275,-1.4% (inactive),14.7% (inactive),97.4,-63.2% (inactive),104,-0.502 (inactive),-2e-05 (inactive),0.0121 (active),19.9% (inactive),18.8% (inactive)
COc1cccc(C(=O)CN2CCC(NC(=O)NC3CCCCC3)CC2)c1,513,-25.5% (inactive),10.5% (inactive),51.6,-26.9% (inactive),114,-0.393 (inactive),-3.8e-05 (inactive),0.00349 (inactive),7.64% (inactive),-12.8% (inactive)
COc1ccccc1OCCSc1nc2ccccc2c(=O)[nH]1,361,3.5% (inactive),-4.7% (inactive),89.3,-49.6% (inactive),86.8,-0.35 (inactive),-5.3e-05 (inactive),0.00628 (inactive),-4.62% (inactive),-5.54% (inactive)
COc1ccc(S(=O)(=O)N2CCN(Cc3ccc(Cl)cc3)CC2)cc1,554,-5.4% (inactive),24.4% (inactive),61.1,-97.9% (inactive),148,-0.458 (inactive),-9.2e-06 (inactive),0.00502 (inactive),0.485% (inactive),-1.64% (inactive)
COc1ccc2nc(CC(C)(C)CC(=O)O)c[n+]([O-])c2c1,377,-1% (inactive),-0.5% (inactive),110,-11.7% (inactive),94,-0.587 (inactive),-1.8e-05 (inactive),0.0065 (inactive),10.6% (inactive),29.8% (inactive)
CCN(CC)CCCN1C(=O)C(=O)/C(=C(/O)c2ccc3c(c2)OCO3)C1c1ccccn1 (stereo not drawn),621,1.8% (inactive),21.9% (inactive),85.9,-18.3% (inactive),90.7,-0.495 (inactive),-4.9e-05 (inactive),0.00526 (inactive),-5.97% (inactive),12.1% (inactive)
CC(O)c1c(OCc2ccccc2)ncnc1OCc1ccccc1 (stereo not drawn),426,0.5% (inactive),-7.1% (inactive),65.7,-36.1% (inactive),115,-0.44 (inactive),-0.000123 (inactive),0.00502 (inactive),10.6% (inactive),20.8% (inactive)
Cc1ccnc(NC(=O)C2CCC(CNc3c(N4CCCC4)c(=O)c3=O)CC2)c1 (stereo not drawn),544,4.4% (inactive),-2.5% (inactive),113,-31.3% (inactive),98.8,-0.598 (inactive),-2.9e-05 (inactive),0.00671 (inactive),4.3% (inactive),18.4% (inactive)
COc1ccc(C2c3c(oc4ccccc4c3=O)C(=O)N2c2ccc(C)cn2)cc1OC (stereo not drawn),865,0% (inactive),-13.4% (inactive),75,-34.6% (inactive),103,-0.605 (inactive),6.8e-06 (inactive),0.00601 (inactive),-0.686% (inactive),-4.49% (inactive)
COCCCNC(=O)CSc1ccc(Cl)cc1,378,-1.8% (inactive),-3.3% (inactive),93.9,10.2% (inactive),80,-0.377 (inactive),-5e-05 (inactive),0.00511 (inactive),1.1% (inactive),10.8% (inactive)
CN1CCN(c2oc(COc3ccc(-c4ccccc4)cc3)nc2C#N)CC1,3,117% (active),18.4% (inactive),98.4,-35.9% (inactive),111,-0.425 (inactive),1e-05 (inactive),0.00577 (inactive),8.52% (inactive),-19.8% (inactive)
Cn1c(C(=O)NCCN2CCN(c3ccccc3F)CC2)cc2c(=O)n(C)c3ccccc3c21,1100,11% (inactive),12.6% (inactive),119,-30.2% (inactive),112,-0.571 (inactive),-2.1e-05 (inactive),0.00598 (inactive),4.48% (inactive),16% (inactive)
CN1CCN(C(=O)c2ccc3c(=O)n(CCc4ccccc4)c(=S)[nH]c3c2)CC1,551,-13.1% (inactive),-0.8% (inactive),77,-44.1% (inactive),98.9,-0.459 (inactive),5.7e-06 (inactive),0.00697 (inactive),4.3% (inactive),23.3% (inactive)
O=C(COC(=O)CCC1CCCC1)Nc1ccc(Cl)cn1,429,-4.8% (inactive),-13.9% (inactive),115,-27.8% (inactive),108,-0.345 (inactive),-5.6e-05 (inactive),0.00786 (inactive),-6.45% (inactive),3.24% (inactive)
Cc1cc(Cl)ccc1OCC(=O)Nn1c(C)ccc1C,480,-4.9% (inactive),-6.4% (inactive),94.5,-16.2% (inactive),136,-0.525 (inactive),-3.9e-05 (inactive),0.00483 (inactive),11.6% (inactive),15.5% (inactive)
COc1ccc(CCNc2oc(COc3ccccc3Cl)nc2C#N)cc1OC,643,0.3% (inactive),-3% (inactive),99.9,-24.6% (inactive),109,-0.462 (inactive),-5.7e-05 (inactive),0.00453 (inactive),1.77% (inactive),-11% (inactive)
CCOc1ccccc1NC(=O)CSc1nnc2c(CC)c(C)nc(N)n12,340,-6.8% (inactive),1.5% (inactive),99.1,9.7% (inactive),92.7,-0.305 (inactive),-4e-05 (inactive),0.00576 (inactive),-6.38% (inactive),98.4% (active)
CC(C)C1C2=C(CC(C)(C)CC2=O)ON1c1ccccc1 (stereo not drawn),444,0.5% (inactive),9.1% (inactive),86.8,-51.2% (inactive),115,-0.476 (inactive),-4.4e-05 (inactive),0.0045 (inactive),14.4% (inactive),16.5% (inactive)
